Source: PubChem BioAssay AID1508600 (Functional Genomics Laboratory (NCATS/FGL), 2020)
Hit rate of the full screen: of about 53,000 sequences, about 3,700 (7%) were called active. Only a selection was taken, and actives are over-represented in it overall. Unmarked numbers belong to inactive results.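 How the source made its calls: active means gene knockdowns whose robust z-score for IL-1 alpha signal is at least 2 or at most -2, so actives lie on both sides; inactive means the rest.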

assay: Components of the Cytosolic LPS Sensing Pathway: Gene Identification via Genome-wide siRNA Screen; settings: RAW264.7 macrophages, IL-1a HTRF, actives lie on both sides, screened at 100 nM (by protocol), cells primed 5 h with Pam3CSK4 first;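 further: robust z of the log signal after scaling to non-targeting control siRNA wells of the plate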
In short: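 Mouse macrophage line RAW264.7 is transfected with siRNA (100 nM final), grown 48h, primed with TLR ligand Pam3CSK4 5 h and given intracellular LipidA 24 h. IL-1a in supernatant is read by HTRF and viability by luminescence.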

With GGAACAUCAAGGGAAUUAUTT against Zfp638 the z-score was 2.36 (active).
For GCCACAACUCCAGAUGCCUTT against Olfr937, the z-score was -2.64 (active).
In the case of GCCUCCAGAACUCACUGCATT against Hes3, the z-score is reported as -2.04 (active).
With GCUGCCAUUUCGCCAAUCUTT against Mfap4 the z-score was -2.65 (active).
For GGCCGAGUACAAACGUGGATT against Atg9a, the z-score was 2.77 (active).
With GGUGCAAGAUCAAGAACUGTT against C1ra the z-score was 2.78 (active).
For GGCAGUUCAAAAGACCACATT against Zcchc7, the z-score was 2.38 (active).
With GGAGCAUCUCAAACCUUCATT against Lancl3 the z-score was -3.8 (active).
In the case of GAUGCGGCUCCUUGGAAUUTT against Slc51b, the z-score is reported as 2.38 (active).
For GCCGGAAGAUAAGGCUCAUTT against Gap43, the z-score was -2.2 (active).
With GGAUCUUAAGUCCUAACAUTT against Tacc3 the z-score was -2.37 (active).
For GGUGAUGCCUGUGAAGACATT against Il3ra, the z-score was 2.04 (active).
With GUCUCAAGUGGACUGUGAGTT against Klk1b4 the z-score was -2.83 (active).
With GGGCUAAGGCGAAAAGACUTT against Msx2 the z-score was 3.24 (active).
For GGUGAUGAUGUCAUACAAATT against Cav1, the z-score was 3.12 (active).
In the case of GGGCUAAAGUUGAUAAUAATT against Psmc3, the z-score is reported as -2.02 (active).
With GGAGUUCGUACCCUUAUCCTT against Rtel1 the z-score was -2.2 (active).
For GGGACCAGAGGAAACAGAATT against Tnfsf13b, the z-score was -2.21 (active).
In the case of GGAAUUAUAAAAGACCACGTT against Kctd12b, the z-score is reported as 2.39 (active).
In the case of GGCUGGUAUCUUUCAGAGUTT against Cox6c, the z-score is reported as 2.2 (active).
For GGACACUUUCUCAUAUCAUTT against Abca9, the z-score was 2.06 (active).
With GGAGGCUCUACUUUUGUAGTT against Olfr611 the z-score was -2.16 (active).
In the case of “GGGCCACUGCCAAAUACUATT against 2510009E07Rik”, the z-score is reported as 3.33 (active).

Going from GGACAACAGUGGAAGGCUCTT against Serpinb1a to GGAGGUGAACCAUAGAGAGTT against Csrnp2, the z-score rises from 0.841 to 1.12.

Compared with CCCUCUAUCAGUUACCCUGTT against Mcpt2, GGACAAUGGUUCCUUGGAUTT against Cdc25c is higher in z-score: 0.686 for the first, 0.981 for the second.

Compared with GGAUGUCACUCUUGCAUUGTT against Olfr948, GGAAGAACUUCAGAAUGCATT against Slirp is lower in z-score: 0.75 for the first, -0.627 for the second.

Compared with CCUUCAUUGUGAUUGACAUTT against Ptpn11, GGUUCAGUGCUUUGUGUUCTT against Il2rg is higher in z-score: -0.55 for the first, -0.541 for the second.

First: CCUUCUAAAUACUGAUUUGTT against Ugt2b38
Second: GCAGAAUAUUAACCAGUGUTT against Ptp4a2
The z-score of the first is lower: 0.699 for the first, 1.15 for the second.

First: CCAGUUCCGGUCAGAUUAUTT against Gnal
Second: AAGGAAGUCUGUCCAAGGUTT against Olfr192
The z-score of the first is lower: -1.55 for the first, -0.284 for the second.

Going from GGGAGCAUCAAACAACAAUTT against Tbr1 to GGCUGUGGAUUUCUCUCUGTT against Kng1, the z-score falls from 0.742 to -0.334.

Going from CCUGAGUCAGAUUCAUUUATT against Pten to GGUGCCAUUCAUCUUUCAATT against Tmprss3, the z-score rises from 0.292 to 1.85.

Compared with GGAAGAACAGGAAGAAGUGTT against Pank1, CCAGCUUUCAUUAACUUUATT against Ppp1r10 is lower in z-score: 1.02 for the first, -0.571 for the second.

Going from CGAGCUAUCCACUUAAUCATT against Irak3 to GGCUCUGGGUGGUAUUCAUTT against Slc5a2, the z-score rises from -0.859 to -0.637.

Compared with GGCACUGGGCAAACAUUAATT against Ptprcap, GGGCAACGAGCUGUUCAAATT against Unc45a is higher in z-score: 1.09 for the first, 1.71 for the second.

Going from GGGAUCUGGAUUUAAUUUGTT against Arf5 to GGUCACACCCACCAUUACGTT against Serpina11, the z-score falls from 0.523 to -0.765.

Compared with CCAUUACAGGGUUUUUUAUTT against Slc37a3, GGGAAAAGCAAACACUAAUTT against C1d is lower in z-score: -0.62 for the first, -1.84 for the second.

Compared with GGUCAUAAGAAGCUCAAGATT against Serpinb9d, GGAAGAACUCAAGAGGGAATT against Plpp2 is lower in z-score: 0.268 for the first, -0.775 for the second.

Compared with GCUGGGAGUAAAAUUGACUTT against Cenpj, CGAGCAUGCUGAAAAGACCTT against Steap1 is lower in z-score: -0.65 for the first, -0.826 for the second.

Compared with GGUUUUAAAGCAUCUUCGUTT against Pard6g, GGGCAACAUUUUUCAGUGCTT against Prox1 is higher in z-score: -0.284 for the first, 0.722 for the second.

Compared with CCGAUAAUGCUUUCUUUGGTT against Ppp1cc, “CCAAGUCAGUGCUGUAAAGTT against F830104G03Rik” is lower in z-score: 0.547 for the first, -1.58 for the second.

Going from GGGAUAUUCAUUGACUUUGTT against Prr5 to CCAAGAAUGUUUCCAUGUUTT against Slc12a5, the z-score rises from -1.88 to -1.68.

Going from CCUGAACCACUUGUUAAAUTT against Rnf10 to GCUUCAGGUCAGUCUCUUCTT against Olfr1042, the z-score rises from 0.124 to 0.969.

First: GGAGGCAAAAAUGAUGCUATT against Slpi
Second: GCAUCUCACUUUUGACCUATT against Retreg2
The z-score of the first is higher: 1.97 for the first, 0.928 for the second.

First: GCAAUUAUAACUUAGAAGGTT against Eml3
Second: GCCUUUCAACUCACCAGCCTT against Zfp574
The z-score of the first is lower: 0.149 for the first, 0.617 for the second.

Going from GGGAAGGAAUAUGAUGGGCTT against Sik3 to GGUCCCAACGAAGAAACCATT against Cd55, the z-score rises from -0.704 to 0.475.

Going from GCUAAAUUUCCCAUAGGAATT against Pmch to GGAGCUUCGAAAAAAGUUGTT against Pex16, the z-score falls from 0.822 to 0.329.

First: GCACAAUUAUGAGAGUGCATT against Grin1
Second: GGGUUAAGCGCAAGUGUAATT against Degs2
The z-score of the first is lower: -0.91 for the first, 0.331 for the second.

Compared with GGCUGAAAAUAUUUUCAGATT against Garnl3, GGAGCCAGUGACAAUAAAUTT against Mtag2 is lower in z-score: -0.1 for the first, -1.1 for the second.

First: GGCUCUCAUCCAUCUCCUUTT against Olfr715
Second: GGUCUGGAAAACCAGCUUATT against D630039A03Rik
The z-score of the first is lower: -1.79 for the first, 1.04 for the second.

Compared with GGUUGAAGUCUAUUCUCGATT against Trap1, GGGUUUGACAGAGAGAAGATT against Atp5g2 is lower in z-score: -0.139 for the first, -0.581 for the second.

First: GGUGAGCGUGUAGAGAUGCTT against Fbxo45
Second: GCACUUUGUGCUAUAUAAGTT against Mapk14
The z-score of the first is higher: 0.787 for the first, 0.616 for the second.

Compared with GGUAAAGUUGCUUAAUUAGTT against Msl3l2, GGAAGAAGUCUGAUACAUCTT against Samd5 is lower in z-score: 0.944 for the first, 0.572 for the second.

Compared with CGCUAAUCUUCGAAAACCUTT against Abcc12, GGUUAUCCAACCUAGAAUATT against Tmlhe is higher in z-score: -0.998 for the first, 0.74 for the second.

First: GGCAAAGUUUGGGAUUACATT against Ntng1
Second: GGUUGUAUUGGAUAUCAAGTT against Ceacam2
The z-score of the first is higher: 1.17 for the first, 0.953 for the second.

Compared with GGACUUUGAAAAGAGAAUUTT against Polb, GGACUUCUCCAUCCUGCUUTT against Alg1 is lower in z-score: -0.213 for the first, -0.542 for the second.

First: GGGCAUUGCCAGGAAUUAUTT against Lrp1b
Second: GUUGUCCAUAUCAUGUUUGTT against Olfr569
The z-score of the first is higher: 1.31 for the first, 1.28 for the second.

Going from GGGAAGAGCCCUAAUAUUATT against Aldh1a2 to GGUGGACAAGACUAAAACATT against Podxl, the z-score falls from -0.098 to -0.253.

Going from GGGCCAAAUAGCUAUGCAGTT against Aldoc to GGUGCUCUCAGGAAAGUUGTT against Olfr1157, the z-score rises from -0.309 to 0.82.

Going from CCUGUACUCUAUAUUCUGUTT against Pld2 to GGCCAUCGAACUCAAUCUCTT against Lrrc57, the z-score falls from 0.98 to 0.243.

Compared with GGAGUAUGAUAAUGAACCATT against Areg, GGACAUCAAGUUCUUGCCATT against Hspa5 is lower in z-score: -0.0698 for the first, -0.478 for the second.

First: GGAACCAAUCGGGAUUUUGTT against B330016D10Rik
Second: CGGUUCCACUUCAAAUGACTT against Hsd17b2
The z-score of the first is lower: 0.179 for the first, 0.72 for the second.

First: GGCUUCCCGGAGUAACAAUTT against Dlgap1
Second: GAAAAGAAUUCCAGAAGAUTT against Sec61g
The z-score of the first is lower: -0.742 for the first, 1.19 for the second.

First: CCAGUGCGUCACUCAGUAATT against Ssmem1
Second: GGAUGAAGGGACGAAUUCATT against Pcdha6
The z-score of the first is lower: -1.11 for the first, 0.635 for the second.

First: GCUGUGCAAGCAAUAUCUATT against Hnrnpm
Second: CCCUUUCGAGGUGGUAAAATT against Slc25a21
The z-score of the first is higher: 0.423 for the first, 0.11 for the second.

Going from GCCAAAUAAUCUGAAAGCCTT against Rpl28 to GGAGCGCGUGAAACUGUCUTT against Fbxw4, the z-score falls from 0.309 to -0.752.

Sequence GGAAAGCUUCAGAAUCUAATT against Bckdk has a z-score of -0.365.
